# According to PubChem BioAssay (NCATS):
# Values without a mark were called inactive. Inconclusive results are not listed. Calls of active or inactive are those of the source. Unless noted, the call rests on the fitted dose curve; in most records, active means well fitted curve in the direction sought with a large enough effect; inconclusive means small, poorly fitted or top-dose-only effect, or another doubt; inactive means no such curve, though single readings can be large; an effect the other way counts as inactive or inconclusive.
# Columns and labels:
# [1] = NCATS anti-infectives library activity on the primary C. elegans qHTS viability assay (AID 1745855; calls by dose curve; further: potency means the concentration at half of the fitted maximal effect)
# Procedure, shortened: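 Viability is taken from GFP fluorescence of PE254-GFP-FLuc C. elegans imaged by laser cytometry over 7 days. Ten L1 worms per well grow at 21 °C on TOP10 E. coli capsules with titrated compound; levamisole marks toxicity.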
# [2] = target: Lysosomal acid glucosylceramidase (Homo sapiens) (UniProt P04062); assay: Glucocerebrosidase-p2 (AID 348; in the data active means potency below about 10 µM; further: potency means the concentration at half of the fitted maximal effect); conditions: purified GBA, blue fluorogenic substrate, 40 min
# Procedure, shortened: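 Compounds titrated from 0.6 nM upwards against 0.2 nM enzyme in pH 5.9 citric acid/KH2PO4, taurocholate, tween-20; blue fluorogenic substrate 80 uM, 40 min room temperature, stopped and read Ex 365/Em 440 for AC50.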
# [3] = AP1 Signaling Pathway (AID 357; active means well fitted curve in either direction with a large enough effect, not every such curve was filed as active;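 further: ME-180 reporter cells stimulated with EGF at its EC50 level; on the % scale 0 is the no-effect control and ±100 the full control effect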); conditions: ME-180 AP-1-bla reporter, EGF-induced, beta-lactamase ratio, 5 h; at 7.69 µM (top of the series) unless noted
# Procedure, shortened: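 AP-1-bla ME-180 cells, Opti-MEM + 0.5% dialyzed FBS, plated overnight 37 °C. Cpd titration + EC50 EGF, 5 h 37 °C. CCF4 2.5 h RT; ex 405, em 460/530 ratio → %activity, AC50.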
# [4] = target: Cytochrome P450 1A2 (Homo sapiens) (UniProt P05177); assay: p450-cyp1a2 (AID 410; calls by dose curve; further: potency means the concentration at half of the fitted maximal effect;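 on activity change, negative = inhibition: -100% = full effect of reference inhibitor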)
# Procedure, shortened: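 Human CYP1A2 (20nM) demethylated Luciferin-ME at its Km (100uM) in 100mM KPO4. After 10 min compound preincubation, NADPH regeneration ran the reaction 60 min at room temperature. Luciferin was read by luminescence, normalized to 57 uM furafylline.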
# [5] = NFAT Signaling Pathway (AID 444; active means well fitted curve in either direction with a large enough effect, not every such curve was filed as active;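 further: carbachol stimulus at about its EC50 of 1 µM final; on the % scale 0 is the no-effect control and ±100 the full control effect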); conditions: Jurkat NFAT-bla M1, carbachol, beta-lactamase ratio, 5 h; at 7.69 µM (top of the series) unless noted
# Procedure, shortened: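 Jurkat cells carrying an NFAT-driven β-lactamase reporter and co-transfected muscarinic M1 receptor were treated with compound plus carbachol (1 uM final, an EC50 level) for 5 h at 37 °C. CCF4 loading followed for 1 h at RT; 460/530 nm ratio gave %activity.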
# [6] = Stat Signaling Pathway (AID 446; active means well fitted curve in either direction with a large enough effect, not every such curve was filed as active;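 further: ME-180 cervical cancer cells given 40 pM IL-6 alongside compound; SIE-controlled beta-lactamase reporter measured as 460/530 nm FRET emission ratio; on the % scale 0 is the no-effect control and ±100 the full control effect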)
# Procedure, shortened: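 Screening format detects activators and inhibitors alike: ME-180 SIE-bla cells stimulated at 40 pM IL-6 for 5 hrs with compound, then dual-emission beta-lactamase read at 405 nm excitation.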
# [7] = target: Glucocorticoid receptor (Homo sapiens) (UniProt P04150); assay: GR-GFP Redistribution (AID 450;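 active means compounds whose dose series gives a full or clear partial fitted curve of increased nuclear translocation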; further: potency means the concentration at half of the fitted maximal effect); conditions: U2OS GR-GFP nuclear translocation, laser cytometry, 2 h
# [8] = target: Glucocorticoid receptor (Homo sapiens) (UniProt P04150); assay: GR-EFC Redistribution (AID 451; calls by dose curve; further: potency means the concentration at half of the fitted maximal effect); conditions: CHO-K1 GR-EFC translocation, beta-gal luminescence, 2 h
# Procedure, shortened: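 CHO-K1 cells stably expressing nuclear-localized β-gal enzyme acceptor and GR fused C-terminally to the enzyme donor fragment; ligand-driven nuclear translocation restores β-gal by complementation. Compounds titrated up to 46 uM final, 2 h at 37 °C; luminescence read.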
# [9] = target: Mitogen-activated protein kinase 10 (Mus musculus) (UniProt Q61831); assay: JNK3 AlphaScreen Assay (AID 530; active means well fitted curve in either direction with a large enough effect, not every such curve was filed as active;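 further: kinase came from lysate of stimulated human HepG2 cells; signal reports phosphorylation of biotinylated GST-cJun 1-79 at Ser73 with 10 µM ATP; on the % scale 0 is the no-effect control and ±100 the full control effect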)
# Procedure, shortened: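 JNK3 came from HepG2 lysates pre-activated with IL-1beta and TNF-alpha and phosphorylated biotinylated GST-cJun (1-79) at 10 uM ATP, pH 7.6, room temperature. Compounds were titrated. AlphaScreen signal used anti-phospho-cJun (Ser73) antibody.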
# [10] = target: 3',5'-cyclic-AMP phosphodiesterase 4B (Homo sapiens) (UniProt Q07343); assay: qHTS Assay for Inhibitors of PDE-IV (AID 607; active means well fitted activation curve with a large enough effect in the main read-out, with a control signal flat, not every such curve was filed as active; further: % of control where 0% means no effect)
# Procedure, shortened: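 The readout is membrane depolarisation from a cAMP-sensing CNG channel, detected with a potential dye at ex 535/em 590. Cells were HEK293-derived (endogenous PDE-IV) at 1000 cells/well, titrated up to 22.9 uM final.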
# [11] = target: Cytochrome P450 3A4 (Homo sapiens) (UniProt P08684); assay: qHTS Assay for Inhibitors and Substrates of Cytochrome P450 3A4 (AID 884); further: potency means the concentration at half of the fitted maximal effect; nearly all actives have a fitted effect of over 50% in size
# Procedure, shortened: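 20 nM human CYP3A4 with 25 uM Luciferin-PPXE (at KM) in 200 mM KPO4, preincubated 10 min with compound; NADPH regeneration started a 60 min RT reaction. Luciferin detected by luminescence, normalized to 57 uM ketoconazole as full inhibition.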
# [12] = target: Dual specificity protein kinase CLK4 (Homo sapiens) (UniProt Q9HAZ1); assay: qHTS Assay for Inhibitors of CDC-like Kinase 4 (Kinase-Glo Assay) (AID 1770); further: nearly all actives have a fitted effect of over 65% in size; further: potency means the concentration at half of the fitted maximal effect
# Procedure, shortened: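 Inhibition was judged from remaining ATP, measured by Ultra-Glo luciferase bioluminescence after Clk4 (25 nM) had acted on RS peptide at 1 uM ATP for 4.5 hours, room temperature.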
# [13] = target: Dual specificity protein kinase CLK4 (Homo sapiens) (UniProt Q9HAZ1); assay: qHTS Assay for Inhibitors of CDC-like Kinase 4 (ADP-Glo Assay) (AID 1771); further: nearly all actives have a fitted effect of over 70% in size; further: potency means the concentration at half of the fitted maximal effect
# Procedure, shortened: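 Clk4 (25 nM) was incubated 1 hr at room temperature with 100 uM RS repeat peptide and 1 uM ATP in buffer with 2 mM MgCl2, 0.5 mM EGTA, 2.5 mM DTT. ADP formed was quantified by ADP-Glo luminescence.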
# [14] = target: Dual specificity protein kinase CLK4 (Homo sapiens) (UniProt Q9HAZ1); assay: qHTS Assay for Inhibitors of CDC-like Kinase 4 (ADP-FP Assay) (AID 1795); further: nearly all actives have a fitted effect of over 60% in size; further: potency means the concentration at half of the fitted maximal effect
# Procedure, shortened: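 Inhibition of ADP formation by 6.25 nM Clk4 is measured using 1 uM ATP and 100 uM RS repeat peptide over one hour. Produced ADP displaces a fluorescent tracer from antibody, lowering polarization.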
# [15] = target: Ubiquitin carboxyl-terminal hydrolase 1 (Homo sapiens) (UniProt O94782); assay: Inhibitors of USP1/UAF1: Pilot qHTS (AID 504865);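 further: rhodamine fluorescence freed from ubiquitin-rhodamine substrate followed over time; top concentration of the series differs between compounds; on the % scale 0 is the no-effect control and ±100 the full control effect; nearly all actives have a fitted effect of over 35% in size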
# Procedure, shortened: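 Kinetic fluorescence assay: 1nM USP1/UAF1, 15 min compound preincubation, then 150nM Ub-Rho; 480/540 nm.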
# [16] = target: Cytochrome P450 3A4 (Homo sapiens) (UniProt P08684); assay: qHTS Assay for Activators of Cytochrome P450 3A4 (AID 885); further: nearly all actives have a fitted effect of over 65% in size
# Procedure, shortened: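 Steps: enzyme/substrate mix dispensed; compound added, 10 min RT; NADPH regeneration solution added, 60 min RT; luciferin detection buffer stops reaction; 20 min later luminescence measured.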
# [17] = target: Cytochrome P450 2C19 (Homo sapiens) (UniProt P33261); assay: qHTS Assay for Inhibitors and Substrates of Cytochrome P450 2C19 (AID 899); further: potency means the concentration at half of the fitted maximal effect; nearly all actives have a fitted effect of over 60% in size
# Procedure, shortened: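 Human CYP2C19 (5nM) with Luciferin-H EGE at 10uM (its KM) in 50mM KPO4 was preincubated with compound for 10 min at 37C. NADPH regeneration started a 60 min 37C reaction. Luciferin was read by luminescence, normalized to 57uM ketoconazole.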
# [18] = target: Glutathione peroxidase 1 (Homo sapiens) (UniProt P07203); assay: Primary qHTS Assay for Inhibitors of Recombinant Selenoprotein Glutathione Peroxidase 1 (GPX1) (AID 1845191); further: nearly all actives have a fitted effect of over 65% in size
# Procedure, shortened: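 Recombinant GPX1 (10 nM final) was preincubated with compound for 30 min at room temperature, then reacted with 1 mM GSH, 0.5 mM CHP, 0.5 mM NADPH and 100 nM glutathione reductase; NADPH fluorescence (340/450 nm) was read at 0 and 15 min.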
# [19] = target: Phospholipid hydroperoxide glutathione peroxidase GPX4 (Homo sapiens) (UniProt P36969); assay: Primary qHTS Assay for Inhibitors of Recombinant Selenoprotein Glutathione Peroxidase 4 (GPX4) (AID 1845192); further: on the % scale 0 is the no-effect control and ±100 the full control effect; nearly all actives have a fitted effect of over 65% in size
# Procedure, shortened: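 GR-coupled readout: 100 nM GR, 1 mM GSH, 0.5 mM NADPH; NADPH fluorescence (ex 340/em 450 nm) read at t=0 and after 15 min RT. GPX4 200 nM, preincubated 30 min with compound; substrate 0.5 mM CHP.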
# [20] = target: Cytochrome P450 2D6 (Homo sapiens) (UniProt P10635); assay: qHTS Assay for Inhibitors and Substrates of Cytochrome P450 2D6 (AID 891); further: potency means the concentration at half of the fitted maximal effect; nearly all actives have a fitted effect of over 60% in size
# Procedure, shortened: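 Human CYP2D6 (5 nM) with 30 uM Luciferin-ME EGE (at Km) in 100 mM KPO4, compound preincubated 10 min, then NADPH regeneration system for 60 min at room temperature. Luciferin read by luminescence; normalized to 1.43 uM quinidine.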
# Chain of Lysosomal acid glucosylceramidase (Homo sapiens) (P04062 whole entry, looked up): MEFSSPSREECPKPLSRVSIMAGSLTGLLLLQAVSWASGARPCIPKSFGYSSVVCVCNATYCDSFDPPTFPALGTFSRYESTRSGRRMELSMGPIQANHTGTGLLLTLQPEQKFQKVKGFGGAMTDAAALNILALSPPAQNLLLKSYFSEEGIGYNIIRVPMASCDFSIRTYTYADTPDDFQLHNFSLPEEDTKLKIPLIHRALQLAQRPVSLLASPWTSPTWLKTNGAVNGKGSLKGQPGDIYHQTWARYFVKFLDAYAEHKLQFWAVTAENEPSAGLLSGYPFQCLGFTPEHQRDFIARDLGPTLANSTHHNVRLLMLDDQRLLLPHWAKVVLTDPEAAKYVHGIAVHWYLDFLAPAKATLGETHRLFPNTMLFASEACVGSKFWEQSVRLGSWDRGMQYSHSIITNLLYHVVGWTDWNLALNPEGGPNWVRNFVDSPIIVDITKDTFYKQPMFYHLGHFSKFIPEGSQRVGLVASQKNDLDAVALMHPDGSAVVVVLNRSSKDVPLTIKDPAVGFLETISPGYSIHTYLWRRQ
# Chain of Cytochrome P450 3A4 (Homo sapiens) (P08684 whole entry, looked up): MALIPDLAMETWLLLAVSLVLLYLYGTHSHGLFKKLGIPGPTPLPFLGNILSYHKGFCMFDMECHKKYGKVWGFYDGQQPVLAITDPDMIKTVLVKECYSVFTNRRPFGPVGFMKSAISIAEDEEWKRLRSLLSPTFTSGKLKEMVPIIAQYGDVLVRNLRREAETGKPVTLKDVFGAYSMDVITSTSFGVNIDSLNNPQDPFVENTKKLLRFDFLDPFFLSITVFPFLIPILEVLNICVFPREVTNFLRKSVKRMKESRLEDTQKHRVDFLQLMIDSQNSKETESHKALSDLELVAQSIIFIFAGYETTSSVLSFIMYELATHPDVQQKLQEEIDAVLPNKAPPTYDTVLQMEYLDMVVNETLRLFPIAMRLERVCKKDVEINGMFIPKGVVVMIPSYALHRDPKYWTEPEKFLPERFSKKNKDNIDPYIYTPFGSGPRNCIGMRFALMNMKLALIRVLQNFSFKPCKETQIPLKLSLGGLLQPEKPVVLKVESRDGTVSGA
# Chain of Cytochrome P450 2C19 (Homo sapiens) (P33261 whole entry, looked up): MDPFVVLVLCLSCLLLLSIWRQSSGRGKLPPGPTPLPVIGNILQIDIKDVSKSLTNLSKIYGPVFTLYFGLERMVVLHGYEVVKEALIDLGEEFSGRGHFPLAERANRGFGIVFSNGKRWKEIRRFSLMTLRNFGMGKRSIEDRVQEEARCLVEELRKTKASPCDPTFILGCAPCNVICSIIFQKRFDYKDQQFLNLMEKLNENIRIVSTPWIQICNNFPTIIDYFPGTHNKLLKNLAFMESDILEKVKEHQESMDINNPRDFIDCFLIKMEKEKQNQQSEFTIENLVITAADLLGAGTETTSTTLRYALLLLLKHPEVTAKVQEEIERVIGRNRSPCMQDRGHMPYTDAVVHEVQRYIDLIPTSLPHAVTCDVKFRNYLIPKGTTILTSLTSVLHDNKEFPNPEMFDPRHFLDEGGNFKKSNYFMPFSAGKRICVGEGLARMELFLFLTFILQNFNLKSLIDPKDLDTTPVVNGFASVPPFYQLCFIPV
# Chain of Cytochrome P450 1A2 (Homo sapiens) (P05177 whole entry, looked up): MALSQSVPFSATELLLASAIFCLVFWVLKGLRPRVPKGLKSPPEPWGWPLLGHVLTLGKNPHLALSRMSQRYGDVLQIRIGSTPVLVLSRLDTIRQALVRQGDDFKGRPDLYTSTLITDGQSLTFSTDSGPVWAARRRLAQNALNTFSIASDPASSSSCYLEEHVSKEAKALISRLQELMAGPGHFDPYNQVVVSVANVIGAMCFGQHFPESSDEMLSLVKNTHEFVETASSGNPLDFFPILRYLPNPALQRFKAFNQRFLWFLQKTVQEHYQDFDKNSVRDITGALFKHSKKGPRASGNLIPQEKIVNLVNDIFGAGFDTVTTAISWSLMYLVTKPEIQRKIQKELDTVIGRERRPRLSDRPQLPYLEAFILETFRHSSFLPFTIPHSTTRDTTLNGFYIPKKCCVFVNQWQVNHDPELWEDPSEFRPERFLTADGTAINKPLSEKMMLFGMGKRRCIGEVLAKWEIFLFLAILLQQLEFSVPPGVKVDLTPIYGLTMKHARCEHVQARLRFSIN
# Chain of Ubiquitin carboxyl-terminal hydrolase 1 (Homo sapiens) (O94782 whole entry, looked up): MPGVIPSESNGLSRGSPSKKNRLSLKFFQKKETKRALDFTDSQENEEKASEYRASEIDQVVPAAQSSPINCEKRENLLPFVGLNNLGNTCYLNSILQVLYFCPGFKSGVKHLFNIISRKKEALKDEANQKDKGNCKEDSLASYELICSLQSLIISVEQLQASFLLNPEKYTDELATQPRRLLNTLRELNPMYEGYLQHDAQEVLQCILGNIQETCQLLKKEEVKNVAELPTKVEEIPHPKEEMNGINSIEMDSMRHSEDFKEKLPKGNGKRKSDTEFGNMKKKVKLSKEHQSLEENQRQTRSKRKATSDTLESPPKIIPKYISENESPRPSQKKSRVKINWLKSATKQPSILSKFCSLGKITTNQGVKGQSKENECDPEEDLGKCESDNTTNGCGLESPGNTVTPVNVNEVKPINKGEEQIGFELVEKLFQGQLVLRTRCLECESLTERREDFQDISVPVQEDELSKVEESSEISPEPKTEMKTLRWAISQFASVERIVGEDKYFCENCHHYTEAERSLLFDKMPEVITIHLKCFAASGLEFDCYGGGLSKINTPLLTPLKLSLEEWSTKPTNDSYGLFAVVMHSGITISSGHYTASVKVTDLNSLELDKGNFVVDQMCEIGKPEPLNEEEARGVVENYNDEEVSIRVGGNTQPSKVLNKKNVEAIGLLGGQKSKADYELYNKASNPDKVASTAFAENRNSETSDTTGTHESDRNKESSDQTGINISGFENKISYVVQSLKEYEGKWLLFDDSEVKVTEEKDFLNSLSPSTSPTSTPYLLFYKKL
# Chain of 3',5'-cyclic-AMP phosphodiesterase 4B (Homo sapiens) (Q07343 whole entry, looked up): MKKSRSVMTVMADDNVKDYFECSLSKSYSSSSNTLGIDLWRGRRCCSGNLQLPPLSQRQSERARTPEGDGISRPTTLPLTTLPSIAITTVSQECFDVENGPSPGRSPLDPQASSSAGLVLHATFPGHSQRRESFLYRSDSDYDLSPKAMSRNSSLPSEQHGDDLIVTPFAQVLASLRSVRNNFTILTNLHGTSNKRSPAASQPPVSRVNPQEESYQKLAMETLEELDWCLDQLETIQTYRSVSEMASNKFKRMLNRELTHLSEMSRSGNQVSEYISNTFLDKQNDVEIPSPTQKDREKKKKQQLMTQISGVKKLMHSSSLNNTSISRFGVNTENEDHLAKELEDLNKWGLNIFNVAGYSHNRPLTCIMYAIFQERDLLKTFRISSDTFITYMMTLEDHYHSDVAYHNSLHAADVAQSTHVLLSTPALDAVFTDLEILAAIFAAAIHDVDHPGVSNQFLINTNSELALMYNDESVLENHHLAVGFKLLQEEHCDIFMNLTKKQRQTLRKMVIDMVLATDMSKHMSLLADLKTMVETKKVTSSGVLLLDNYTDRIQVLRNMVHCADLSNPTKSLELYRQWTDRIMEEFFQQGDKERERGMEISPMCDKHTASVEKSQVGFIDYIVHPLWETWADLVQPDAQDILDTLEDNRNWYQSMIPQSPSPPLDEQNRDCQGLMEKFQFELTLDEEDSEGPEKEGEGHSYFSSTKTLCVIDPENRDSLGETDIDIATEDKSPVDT
# Chain of Cytochrome P450 2D6 (Homo sapiens) (P10635 whole entry, looked up): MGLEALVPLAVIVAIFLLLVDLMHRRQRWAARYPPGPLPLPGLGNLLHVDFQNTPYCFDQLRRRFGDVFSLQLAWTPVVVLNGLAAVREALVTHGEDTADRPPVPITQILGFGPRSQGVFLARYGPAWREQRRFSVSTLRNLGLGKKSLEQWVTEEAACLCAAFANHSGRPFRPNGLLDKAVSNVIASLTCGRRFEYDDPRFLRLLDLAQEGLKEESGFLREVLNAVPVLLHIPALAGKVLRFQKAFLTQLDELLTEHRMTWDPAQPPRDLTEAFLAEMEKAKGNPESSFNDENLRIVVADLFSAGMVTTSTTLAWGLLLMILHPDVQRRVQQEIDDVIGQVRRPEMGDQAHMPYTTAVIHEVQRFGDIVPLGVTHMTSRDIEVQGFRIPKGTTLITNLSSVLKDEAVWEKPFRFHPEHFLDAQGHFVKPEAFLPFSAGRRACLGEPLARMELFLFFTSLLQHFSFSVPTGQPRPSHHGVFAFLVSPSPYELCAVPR
# Chain of Glucocorticoid receptor (Homo sapiens) (P04150 whole entry, looked up, the tested form may be a part): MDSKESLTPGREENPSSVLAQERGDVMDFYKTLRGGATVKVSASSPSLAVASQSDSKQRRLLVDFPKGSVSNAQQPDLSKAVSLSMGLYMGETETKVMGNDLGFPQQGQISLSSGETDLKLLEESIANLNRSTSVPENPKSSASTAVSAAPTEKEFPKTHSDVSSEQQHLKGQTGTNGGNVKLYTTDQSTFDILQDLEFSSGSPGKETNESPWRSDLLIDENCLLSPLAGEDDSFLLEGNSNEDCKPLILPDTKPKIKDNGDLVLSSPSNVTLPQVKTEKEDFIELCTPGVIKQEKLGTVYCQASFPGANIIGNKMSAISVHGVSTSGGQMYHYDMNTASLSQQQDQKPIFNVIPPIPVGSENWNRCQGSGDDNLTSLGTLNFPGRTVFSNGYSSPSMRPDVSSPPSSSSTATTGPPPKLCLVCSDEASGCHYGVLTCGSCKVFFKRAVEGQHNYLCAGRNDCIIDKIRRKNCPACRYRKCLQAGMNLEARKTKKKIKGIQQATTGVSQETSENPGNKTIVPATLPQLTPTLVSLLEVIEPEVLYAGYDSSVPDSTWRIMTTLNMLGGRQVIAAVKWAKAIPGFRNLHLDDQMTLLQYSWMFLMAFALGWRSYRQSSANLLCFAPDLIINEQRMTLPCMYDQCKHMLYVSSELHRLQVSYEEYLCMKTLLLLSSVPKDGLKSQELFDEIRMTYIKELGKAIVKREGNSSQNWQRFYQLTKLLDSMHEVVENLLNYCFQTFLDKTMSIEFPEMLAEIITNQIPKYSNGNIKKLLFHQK
smiles,measurement,setting,value
CCOC(=O)NCCCC(=O)NCCc1ccccc1,Potency,[1],inactive
COc1ccc(Oc2ncc3nc(-c4cccc(C#N)c4)c(=O)n(Cc4cccc(OC)c4)c3n2)cc1,Potency,[2],> 11.4 µM
same,"activity change, negative = inhibition",[3],7.45%
same,Potency,[4],inactive
same,"activity change, negative = inhibition",[5],-6.12%
same,outcome,[6],inactive
same,Potency,[7],> 9.22 µM
same,Potency,[8],> 46 µM
same,Potency,[9],inactive
same,Potency,[10],inactive
same,Potency,[11],2 µM (active)
same,Potency,[12],inactive
same,Potency,[13],inactive
same,Potency,[14],inactive
same,Potency,[15],inactive
CCCC[C@H](NC(=O)[C@@H]1[C@@H]2[C@H](CN1C(=O)[C@@H](NC(=O)NC1(CS(=O)(=O)C(C)(C)C)CCCCC1)C(C)(C)C)C2(C)C)C(=O)C(=O)NC1CC1,Potency,[1],inactive
CCNc1ncc2ncc(=O)n(Cc3ccc(F)cc3)c2n1,Potency,[2],> 11.4 µM
same,"activity change, negative = inhibition",[3],-23.6%
same,Potency,[4],1 µM (active)
same,"activity change, negative = inhibition",[5],3%
same,Potency,[7],> 9.22 µM
same,Potency,[8],> 46 µM
same,Potency,[9],inactive
same,Potency,[10],inactive
same,outcome,[16],inactive
same,Potency,[12],7.94 µM (active)
same,Potency,[13],6.31 µM (active)
same,Potency,[14],11.2 µM (active)
same,Potency,[15],inactive
C[C@H]1O[C@@H](O[C@H]2CC[C@@]3(C)C(CC[C@]4(C)[C@@H]3C=CC3=C5CC(C)(C)CC[C@]5(CO)[C@H](O)C[C@@]34C)[C@]2(C)CO)[C@H](O)[C@@H](O[C@@H]2O[C@H](CO)[C@@H](O)[C@H](O)[C@@H]2O)[C@H]1O (stereo not given in full),Potency,[1],inactive
Cc1ccccc1-c1ccc2ncnc(-n3ccnc3)c2c1,Potency,[2],> 11.4 µM
same,Potency,[4],0.794 µM (active)
same,Potency,[7],> 46 µM
same,Potency,[8],> 46 µM
same,Potency,[9],inactive
same,Potency,[11],0.501 µM (active)
same,outcome,[16],inactive
same,Potency,[17],2 µM (active)
same,Potency,[12],7.94 µM (active)
same,Potency,[13],7.08 µM (active)
same,Potency,[14],3.98 µM (active)
same,Potency,[15],inactive
Cc1cc(/C=C/C#N)cc(C)c1Nc1ccnc(Nc2ccc(C#N)cc2)n1,Potency,[1],16.3 µM (active)
same,Potency,[18],inactive
same,Potency,[19],inactive
COc1cccc(-c2cncnc2NCCc2c[nH]c3ccc(OC)cc23)c1,Potency,[2],> 11.4 µM
same,Potency,[4],2 µM (active)
same,Potency,[7],> 46 µM
same,Potency,[8],> 46 µM
same,Potency,[10],inactive
same,Potency,[11],0.501 µM (active)
same,outcome,[16],inactive
same,Potency,[20],2.51 µM (active)
same,Potency,[17],0.316 µM (active)
same,Potency,[12],20 µM (active)
same,Potency,[13],22.4 µM (active)
same,Potency,[14],inactive
same,Potency,[15],inactive
c1ccc(CNc2nc(-c3cccnc3)nc3ccccc23)cc1,Potency,[2],> 11.4 µM
same,"activity change, negative = inhibition",[3],-20.2%
same,"activity change, negative = inhibition",[5],-17.2%
same,outcome,[6],inactive
same,Potency,[9],inactive
same,Potency,[20],15.8 µM (active)
same,Potency,[17],15.8 µM (active)
same,Potency,[12],7.08 µM (active)
same,Potency,[13],11.2 µM (active)
same,Potency,[14],5.01 µM (active)
CN1CCN(c2ncc3nc(-c4cn(C)c5ccccc45)c(=O)n(C[C@H]4CCCO4)c3n2)CC1,Potency,[2],> 11.4 µM
same,"activity change, negative = inhibition",[3],-8.04%
same,Potency,[4],6.31 µM (active)
same,"activity change, negative = inhibition",[5],3.64%
same,outcome,[6],inactive
same,Potency,[7],> 46 µM
same,Potency,[10],inactive
same,Potency,[12],inactive
same,Potency,[13],inactive
same,Potency,[14],inactive
COc1ccccc1CNc1ncncc1-c1ccc2c(c1)OCO2,Potency,[2],> 11.4 µM
same,"activity change, negative = inhibition",[3],-21.5%
same,Potency,[4],0.158 µM (active)
same,"activity change, negative = inhibition",[5],-11.1%
same,outcome,[6],inactive
same,Potency,[7],> 46 µM
same,Potency,[8],> 46 µM
same,Potency,[9],inactive
same,Potency,[11],0.199 µM (active)
same,outcome,[16],inactive
same,Potency,[20],2.51 µM (active)
same,Potency,[12],2.24 µM (active)
same,Potency,[13],2 µM (active)
same,Potency,[14],1 µM (active)
same,Potency,[15],inactive
COCCn1c(=O)c(CCc2ccccc2)nc2cncnc21,Potency,[2],> 11.4 µM
same,"activity change, negative = inhibition",[3],-15.8%
same,Potency,[4],10 µM (active)
same,"activity change, negative = inhibition",[5],9.83%
same,outcome,[6],inactive
same,Potency,[7],> 9.22 µM
same,Potency,[8],> 46 µM
same,Potency,[9],inactive
same,Potency,[10],inactive
same,Potency,[11],7.94 µM (active)
same,Potency,[12],inactive
same,Potency,[13],inactive
same,Potency,[14],inactive
same,Potency,[15],inactive
[N-]=[N+]=NCc1cccc(/C(O)=C\C(=O)C(=O)O)c1,Potency,[1],inactive
Cc1cnc(CNc2ncnc3ccc(-c4ccc(N(C)C)cc4)cc23)cn1,Potency,[2],> 11.4 µM
same,"activity change, negative = inhibition",[5],5.72%
same,outcome,[6],inactive
same,Potency,[7],> 46 µM
same,Potency,[8],> 46 µM
same,Potency,[10],inactive
same,outcome,[16],inactive
same,Potency,[12],8.91 µM (active)
same,Potency,[13],11.2 µM (active)
same,Potency,[14],inactive
same,Potency,[15],inactive
Cc1nc2cnc(Oc3cccc(Cl)c3)nc2n(Cc2ccc(F)cc2)c1=O,Potency,[2],> 11.4 µM
same,"activity change, negative = inhibition",[5],-21.7%
same,outcome,[6],inactive
same,Potency,[7],> 9.22 µM
same,Potency,[8],> 46 µM
same,Potency,[9],inactive
same,Potency,[10],inactive
same,Potency,[12],inactive
same,Potency,[13],inactive
same,Potency,[14],inactive
same,Potency,[15],inactive
